From PubChem BioAssay
Compounds with a hit are over-represented: about 7.3% of the library has one in this group of screens.
uPA generation = blocks generation of uPA at the cell surface | cell surface uPA generation assay, qHTS | Potency, µM (series often up to 38.3 µM), for the others: top-dose activity change, negative = inhibition, usual class: inhibitors | hit rate 0.31% among 330,000; active means well fitted inhibition curve with a large enough effect; inconclusive means small, poorly fitted or top-dose-only effect; inactive means no such curve, though single readings can be large or run the other way; tested in mouse RAW 264.7 cells; further: on the % scale 0 is the no-effect control and ±100 the full control effect; nearly all actives have a fitted effect of over 55% in size
FLuc modulator = counter-screen for miR-21 project: firefly luciferase inhibitors or activators; P08659; purified FLuc, Km substrates, luminescence inhibition; Potency, µM (top dose mostly 57.5 µM), without a hit: at the top dose activity change, negative = inhibition, actives largely listed as inhibitors; hit rate 6.9% among 360,000; AID 588342;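 further: plate controls were vehicle for no effect and reference inhibitor for full effect; nearly all actives have a fitted effect of over 55% in size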
Target sequence (P08659 whole entry, looked up): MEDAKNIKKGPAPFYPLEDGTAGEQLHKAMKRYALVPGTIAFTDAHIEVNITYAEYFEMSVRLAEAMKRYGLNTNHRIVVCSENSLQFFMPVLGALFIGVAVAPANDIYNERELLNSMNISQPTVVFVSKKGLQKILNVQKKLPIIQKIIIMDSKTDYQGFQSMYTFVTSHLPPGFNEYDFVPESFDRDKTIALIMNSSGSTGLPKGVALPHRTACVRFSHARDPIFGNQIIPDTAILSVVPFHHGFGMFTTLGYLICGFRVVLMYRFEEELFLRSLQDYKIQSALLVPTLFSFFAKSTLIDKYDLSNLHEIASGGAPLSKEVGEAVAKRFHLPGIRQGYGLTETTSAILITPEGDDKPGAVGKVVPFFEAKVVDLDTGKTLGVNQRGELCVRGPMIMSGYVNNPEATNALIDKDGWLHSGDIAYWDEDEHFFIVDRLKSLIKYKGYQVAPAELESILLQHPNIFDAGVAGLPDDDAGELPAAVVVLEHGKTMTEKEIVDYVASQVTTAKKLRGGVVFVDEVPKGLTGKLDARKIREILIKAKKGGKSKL
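Purified P. pyralis luciferase (10nM final) with 10uM D-luciferin and 10uM ATP (Km levels) in 50mM Tris acetate pH 7.5, 10mM Mg acetate, 0.01% Tween-20, 0.05% BSA; qHTS 6-point titration, ~60 µM downward; luminescence read.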
SMN2 splice enh = enhancers of SMN2 splice variant expression; AID 1458; HEK293 SMN2-luciferase splicing reporter, luminescence, 30-36 h; hit rate 2.8% among 210,000; Potency, µM (series often up to 46.1 µM), for the others: at the highest dose activity change, positive = activation, most hits filed as activators; further: % of control where 0% means no effect; nearly all actives have a fitted effect of over 55% in size
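HEK293 cells carry an SMN2 […]–luciferase reporter in which exon 7 inclusion puts luciferase in frame. Cells were plated 10-12 h before compound addition, then incubated 30-36 h at 37C. ONE-Glo luminescence was read; sodium butyrate at 4.5 mM final served as control.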
ELG1 genotoxic = genotoxicity induction in ELG1-luciferase HEK293T cells; HEK293T ELG1-luciferase reporter, luminescence, 16 h; Potency, µM (series often up to 46 µM), inactives show top-dose activity change, positive = activation, hits mostly activators; hit rate 1.3% among 330,000; further: % of control where 0% means no effect; nearly all actives have a fitted effect of over 60% in size
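Step 1: seed 2,000 HEK293T ELG1-luciferase cells per well. Step 2: add compound or DMSO, incubate 16 hr at 37 °C. Step 3: ONE-Glo, 30 min at room temperature, read luminescence.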
Rab9 promoter act = activates the Rab9 promoter | Huh7 Rab9 promoter-luciferase reporter, luminescence, 24 h | Potency, µM (top dose mostly 9.22 µM), inactives show at the top dose activation, negative = inhibition, hits mostly activators | hit rate 2.8% among 320,000 | AID 485297; further: % of control where 0% means no effect; nearly all actives have a fitted effect of over 60% in size
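Huh7 cells stably carrying a Rab9 promoter-luciferase reporter, 1500 cells per well in OP-MEM I with 10% FBS, treated with compound 24 hours at 37C. Luciferase activity read by luminescence after 10 minutes with Amplite reagent.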
NPC1 prom act = activates the NPC1 promoter. Huh7 NPC1 promoter luciferase reporter, 24 h. Potency, µM (doses to about 9.22 µM), for the others: top-dose activation, most hits filed as activators. hit rate 2.4% among 320,000. AID 485313; further: % of control where 0% means no effect; nearly all actives have a fitted effect of over 60% in size
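Huh7 reporter cells (NPC1 promoter driving luciferase) are dosed with compound for 24 h at 37 °C, 5% CO2; luciferase detection reagent is then added and luminescence measured after 10 min at ambient temperature.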
* marks the source's active call; other numbers are inactive results; ? = inconclusive; · = no result given; [ ] = another dose, or the depositor's remark. Unless noted, the call rests on the fitted dose curve; in most records, active means well fitted curve in the direction sought with a large enough effect; inconclusive means small, poorly fitted or top-dose-only effect, or another doubt; inactive means no such curve, though single readings can be large; an effect the other way counts as inactive or inconclusive. Potency means the concentration at half of the fitted maximal effect.

SMILES	uPA generation	FLuc modulator	SMN2 splice enh	ELG1 genotoxic	Rab9 promoter act	NPC1 prom act
COc1ccccc1NC(=O)CC(=O)c1ccccc1	-1%	?	·	3%	13%	12%
COc1ccccc1NC(=O)c1ncn(-c2ccccc2)n1	·	?	11µM*	·	·	·
O=C1c2ccccc2CCC12N=NCC2c1ccc(Cl)cc1 (configuration not stated)	-5%	21µM*	-13%	0%	7%	-4%
N/C(=N\OC(=O)c1ccc(Cl)c(Cl)c1)c1cccc(CSc2ccccn2)c1	-7%	8.5µM*	·	?	?	?
Cc1ccc(/C=C(\C#N)C(=O)NC(C)C)o1	-1%	-1%	3%	-3%	5%	-1%
Cc1ccc(Cl)cc1N1CCN(c2ncnc3c2nc2n3CCCCC2)CC1	·	-2%	·	·	·	·
COC(=O)c1ccc(/C=C2/SC(=S)N(CCCC(=O)Nc3ccccn3)C2=O)cc1	-6%	?	-9%	1%	-10%	-11%
CCc1ccc(NCc2cc3ccc(OC)cc3n(CC(=O)Nc3cccc(Cl)c3C)c2=O)cc1	·	0%	·	·	·	·
O=C(Nc1ccccc1)Nc1ccccc1Br	-1%	24µM*	24%	?	4µM*	?
COc1ccc(-n2nc(C(=O)NCC(=O)N3CCC(C)CC3)c3ccccc3c2=O)cc1Cl	-4%	1.9µM*	·	-7%	21%	24%
CCCn1c(C)cc(C(=O)COC(=O)c2ccc[nH]c2=O)c1C	-2%	2.7µM*	·	?	1.3µM*	?
C(=N\c1nc2ccccc2n1Cc1ccccc1)/c1cccs1	-9%	13µM*	-14%	-11%	4%	1%
CC(C)N1CCC2(CC1)N=C(c1ccc3c(c1)OCO3)CC(c1cc(Cl)ccc1O)N2 (configuration not stated)	-11%	17µM*	-23%	-16%	-1%	-4%
CN(C)S(=O)(=O)c1ccc(-c2cn3ccccc3n2)cc1	·	5.4µM*	?	5.8µM*	2.5µM*	?
Clc1ccc(OCc2cc(-c3ccccc3)no2)cc1Cl	-7%	?	24%	12%	24%	14%
CCOC(=O)c1cnn(-c2ccc(OC)cc2)c1C1CCN(C(=O)OC(C)(C)C)CC1	·	-1%	-7%	·	·	·
CCN(C(=O)c1ccc(S(=O)(=O)N2CCOCC2)cc1)C1CCS(=O)(=O)C1 (configuration not stated)	-7%	-2%	·	1%	-1%	-1%
O=C(CNC(=O)c1ccc(Br)cc1)NC1CC1	-11%	5%	·	1%	-9%	-2%
O=C(Nc1ccc(F)c(Cl)c1)c1nsc(Cl)c1Cl	?	2.4µM*	·	21µM*	2.8µM*	2.2µM*
CN1C(=O)/C(=C/C=C2\SCCN2C)N(C)C1=S	1%	17µM*	?	15µM*	2.5µM*	3.2µM*
CCn1c(C(=O)N2CCCC(C(=O)N3CCN(c4cc(C)ccc4C)CC3)C2)cc2sccc21 (configuration not stated)	·	-16%	-43%	·	·	·
COc1ccc(NC(=O)CSc2nc3c([nH]c4ccccc43)c(=O)n2-c2ccccc2)c(OC)c1	·	1%	·	·	·	·
COC(=O)CC1C(=O)NCCN1Cc1cn(-c2ccc(C)cc2)nc1-c1cccc(C)c1 (configuration not stated)	-3%	17µM*	·	-3%	-3%	2%
CC(=O)CSc1ncnc2c1cnn2-c1ccccc1	-21%	7.6µM*	11µM*	?	1.1µM*	1.3µM*
Cc1c(C(=O)N2CCc3ccccc3C2)sc2nc(-c3ccccc3)cn12	9%	?	2%	-13%	0%	-4%
SMILES	uPA generation	FLuc modulator	SMN2 splice enh	ELG1 genotoxic	Rab9 promoter act	NPC1 prom act
Cc1cccc(C)c1NC(=O)CSc1nnc(Cc2ccccc2)o1	2%	0%	7%	1%	-4%	1%
CC1CCCN(c2ncnc3c2cnn3-c2ccccc2)C1 (configuration not stated)	?	0.19µM*	·	?	0.14µM*	0.35µM*
CC(C)OC(=O)Cc1nc2sc(-c3ccccc3)cc2c(=O)[nH]1	?	17µM*	·	?	4.5µM*	?
COc1cc(Nc2cc(C)nc3ncnn23)cc(OC)c1OC	-4%	-1%	14µM*	?	-2%	-1%
CC(=O)c1sc(-c2ccc(F)cc2)cc1NS(=O)(=O)c1ccccc1	5%	-1%	·	0%	-1%	0%
CCc1ccccc1NC(=O)C1CCCN(C(=O)c2cnn(-c3ccccc3)c2-n2cccc2)C1 (configuration not stated)	·	-11%	-6%	·	·	·
COc1cc2ccccc2cc1C(=O)NC1CCCC1	-4%	·	·	10%	·	·
CCOC(=O)c1ccc(NC(=O)CSc2c(C(C)C)cnc3c2c(=O)n(C)c(=O)n3C)cc1	·	-9%	·	·	·	·
COc1ccc2cc3cc(C(=O)N4CCN(c5ccccn5)CC4)oc3nc2c1	-1%	19µM*	·	-5%	0%	-5%
O=C(N/N=C/c1ccsc1)c1ccc2ccccc2n1	-4%	21µM*	27%	13%	?	22%
COC(=O)Cn1c(=O)c2cccn2c2cccnc21	·	-9%	-1%	·	·	·
C/C(=N\Nc1nccnc1Cl)c1ccc(Cl)c(Cl)c1	-4%	21µM*	·	7%	18%	18%
O=C(O)CC1c2ccccc2CCN1S(=O)(=O)c1cccs1 (configuration not stated)	-1%	·	·	·	·	·
COCCn1c(C)cc(C(=O)CSc2nncn2-c2ccccc2)c1C	·	19µM*	4%	7%	-1%	0%
O=c1c2ccccc2nc(N2CCN(c3cccc(Cl)c3)CC2)n1-c1ccccc1	·	5%	-51%	·	·	·
COc1cccc(NC(=O)c2cnc(SCC(=O)N3CCOCC3)n(C)c2=O)c1	·	-1%	·	·	·	·
O=C(Nc1ccccc1)N1CCC2(CC1)CCN(S(=O)(=O)c1ccccc1)CC2	·	·	-7%	·	·	·
CC(=O)c1sc(Nc2nc3ccc(F)cc3s2)nc1C	-6%	3.4µM*	13µM*	3%	1.8µM*	2.8µM*
Cc1ccc(NC(=O)c2noc3c2CCC3)cc1C	1%	2.4µM*	2.8µM*	?	0.63µM*	3.2µM*
COc1ccc(OCCNC(=O)/C=C/c2ccccc2)cc1	3%	-6%	-3%	10%	-2%	-2%
Cc1cc(O)c(/C=N/Nc2ccc(Cl)cc2)c(=O)o1	0%	2.7µM*	-21%	10%	15%	20%
Clc1ccc(-c2cc(COc3ccccc3)on2)cc1	4%	11µM*	?	-16%	?	15%
CC(C)C[C@@H](CC(=O)N[C@@H](CCC(=O)O)CC(=O)O)NC(=O)[C@@H]1CCCC[C@H]1NC(=O)C[C@@H](NC(=O)C[C@H](CO)NC(=O)[C@@H]1CNCC[C@H]1N)C(C)C	·	·	8%	·	·	·
